Assay results from PubChem BioAssay AID1159580 (chemical genetic matrix, 2015).
The whole screen tested about 5,500 compounds, of which about 2,000 (36%) were called active. Roughly 18% stayed inconclusive and do not appear here. Cut-off read from the data, not from the text of the source: active = normalized growth mostly below about 0.91 (no sharp cut-off); inconclusive = no clear call, values can overlap the other calls; inactive = mostly above about 0.92. The list shows a part of the results.

Test: chemical genetic growth profiling, strain panel (AID 1159580);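 note: tested at 20 µM; growth read once vehicle control cultures reached saturation at 30 °C; 1 = growth at the plate median or of vehicle wells; lower values mean less growth of the strain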
Conditions: S. cerevisiae deletion strains, growth OD

Measured: normalized growth

CN1C2CCC1CC(OC(=O)c1cc(Cl)cc(Cl)c1)C2 (centres undefined)
inactive: locus YAL040C, strain CLN3, hits give low values 1 | locus YCL061C, strain MRC1 (second series), hits give low values 1 | locus YDR363W, strain ESC2, hits give low values 0.99 | locus YER002W, strain NOP16, hits give low values 0.997 | locus YGR078C, strain PAC10, hits give low values 1.01 | locus YJR075W, strain HOC1, hits give low values 0.997 | locus YMR263W, strain SAP30, hits give low values 0.999 | locus YMR307W, strain GAS1, hits give low values 1 | locus YNL175C, strain NOP13, hits give low values 1.01 | locus YNL197C, strain WHI3, hits give low values 1.01 | locus YNL224C, strain SQS1, hits give low values 1.03 | locus YNL322C, strain KRE1, hits give low values 0.996 | locus YOR083W, strain WHI5 (second series), hits give low values 1.01 | locus YPL241C, strain CIN2, hits give low values 1
